Bioassay records deposited in PubChem by National Center for Advancing Translational Sciences (NCATS).
HCMV antiviral: qHTS Assay for inhibitors of the human cytomegalovirus (HCMV). HFF cells, HCMV-luciferase reporter, 72 h; active compounds read low. activity change, negative = inhibition, % at 57.5 µM. 410,000 compounds, 4.5% hits. AID 1259415, 2018; in the data active means activity change below about -60%; inconclusive means no clear call, values can overlap the other calls; inactive means above about -39%
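Steps: HFFs plated, 16 h 37C; compounds added; HCMV-luciferase added to MOI 1 PFU/cell; 72 h 37C; OneGlo reagent, 5 min room temperature; luminescence read, normalized to controls.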
FMDV antiviral: High Throughput Screening for Foot and Mouth Disease Virus Antivirals | FMDV antiviral cell-based qHTS | Potency, µM (top dose mostly 57.9 µM), for inactives: top-dose activity change, negative = inhibition, hits mostly inhibitors | 410,000 compounds, 1.2% hits | AID 1159524, 2015; calls by dose curve; tested in HEK293T cells; further: read-out not given here; potency means the concentration at half of the fitted maximal effect; nearly all actives have a fitted effect of over 45% in size
Giardia FBPA inh: qHTS Assay for Inhibitors of Fructose-1,6-bisphosphate Aldolase from Giardia Lamblia | A8B2U2 | purified Giardia FBPA | Potency, µM (doses to about 59.6 µM), for the others: at the highest dose activity, negative = inhibition, actives largely listed as inhibitors | 290,000 compounds, 0.71% hits | AID 2451, 2010; further: potency means the concentration at half of the fitted maximal effect; nearly all actives have a fitted effect of over 55% in size
Target sequence (A8B2U2 whole entry, looked up): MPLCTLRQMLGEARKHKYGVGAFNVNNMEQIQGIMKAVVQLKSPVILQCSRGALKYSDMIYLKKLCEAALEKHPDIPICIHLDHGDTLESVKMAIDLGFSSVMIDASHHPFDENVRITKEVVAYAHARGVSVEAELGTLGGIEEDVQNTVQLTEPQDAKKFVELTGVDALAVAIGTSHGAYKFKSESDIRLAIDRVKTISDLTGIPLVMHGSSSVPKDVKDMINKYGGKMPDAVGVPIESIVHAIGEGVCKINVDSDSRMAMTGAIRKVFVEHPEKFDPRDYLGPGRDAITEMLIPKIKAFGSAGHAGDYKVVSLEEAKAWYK
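Giardia FBPA (40 nM reagent) was preincubated 10 min at RT with compound (up to 57.5 uM final), then substrate plus GAPDH/TPI/NAD/arsenate coupling system with diaphorase/resazurin was added; resorufin fluorescence (525/598 nm) was read after 20 min.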
HCV inh: qHTS Assay for Inhibitors of Hepatitis C Virus (HCV). AID 651820, 2012. 340,000 compounds, 3.4% hits. Potency, µM (top dose mostly 41.8 µM), for inactives: at the highest dose activity change, negative = inhibition, usual class: inhibitors. Huh7.5.1 HCVcc-Cre infection, luciferase reporter, 44 h; further: potency means the concentration at half of the fitted maximal effect
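After 44 h co-culture of compound, cells and HCVcc-Cre (~0.5 moi), substrate is added for 15 min at room temperature and luciferase measured over 15 sec. Cells were seeded at 1,000/well and pre-cultured 4 h.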
VACV Venus inh: qHTS for Stage-Specific Inhibitors of Vaccinia Orthopoxvirus: Venus Reporter Primary qHTS. Potency, µM (doses to about 36.5 µM), for the others: top-dose activity change, negative = inhibition, actives largely listed as inhibitors. Vaccinia virus Venus reporter expression, fluorescence. 330,000 compounds, 0.46% hits; calls by dose curve; tested in A549 cells; further: potency means the concentration at half of the fitted maximal effect; nearly all actives have a fitted effect of over 30% in size
Vaccinia mCherry: qHTS for Stage-Specific Inhibitors of Vaccinia Orthopoxvirus: mCherry Reporter Primary qHTS | Vaccinia virus mCherry reporter infection, fluorescence | Potency, µM (top dose mostly 36.5 µM), for the others: at the highest dose activity change, negative = inhibition, usual class: inhibitors | 310,000 compounds, 0.63% hits | AID 720579, 2013; calls by dose curve; tested in A549 cells; further: potency means the concentration at half of the fitted maximal effect; nearly all actives have a fitted effect of over 35% in size
The depositor's hits bear a star; i = inactive; ? = inconclusive; / = no result given; [ ] = dose if it differs, or a comment. The list is not random: actives were taken first. Their share in the collection is about 7.5%. Unless noted, the call rests on the fitted dose curve; in most records, active means well fitted curve in the direction sought with a large enough effect; inconclusive means small, poorly fitted or top-dose-only effect, or another doubt; inactive means no such curve, though single readings can be large; an effect the other way counts as inactive or inconclusive. On the % scale 0 is the no-effect control and ±100 the full control effect.

SMILES	HCMV antiviral	FMDV antiviral	Giardia FBPA inh	HCV inh	VACV Venus inh	Vaccinia mCherry
O=C(N[C@H]1CC[C@@H](CCNS(=O)(=O)c2ccccc2Cl)O[C@@H]1CO)c1ccccc1	-23	-19%	/	/	-12%	-20%
CC(=O)c1ccc(N2CCN(CC(=O)Nc3ccc4c(c3)OCCO4)CC2)cc1	55	0%	/	?	-23%	-25%
CC(CCc1ccccc1)NC(=O)CSc1n[nH]c(-c2ccccc2Cl)n1 (centres undefined)	5	?	/	/	-15%	-15%
CCOc1cc(Br)cc(/C=C2\SC(=Nc3ccccc3)NC2=O)c1O	-84*	0%	-10%	?	/	/
Cc1ccc(C2=NN(C(=O)CCl)C(c3cccs3)C2)o1 (centres undefined)	-100*	14µM*	-1%	?	-11%	-28%
CCn1ncc(C2=NOC(C(=O)Nc3cnn(C45CC6CC(CC(C6)C4)C5)c3)C2)c1C (centres undefined)	-83*	?	-2%	-23%	/	/
CC1(C)CC(=O)C=C(c2ccc(-c3cnc4ccccc4c3)cc2)C1=O	-71*	-36%	/	/	?	-24%
CCC1=Nc2cc(C(=O)NCc3ccco3)ccc2Sc2ccccc21	-3	7%	-6%	?	/	/
COc1ccccc1Nc1nc(C)nc(N)c1S(=O)(=O)c1ccccc1	-5	-13%	/	/	-14%	-8%
COc1ccc2c(=O)c(Oc3ccc(C(=O)O)cc3)c(C(F)(F)F)oc2c1	?	31%	19%	22%	/	/
Cc1nc2ccccc2c(=O)n1/N=C/c1ccccc1O	28	-4%	15%	4%	2%	-18%
CC1(C)CC(=O)C=C(c2ccc(Oc3ccccc3)cc2)C1=O	-16	-23%	/	/	-18%	-4%
CCCC(=O)NC(NC(=S)Nc1ccc(N=Nc2ccccc2)cc1)C(Cl)(Cl)Cl (centres undefined)	-70*	?	-7%	10µM*	?	-16%
CCOC(=O)C1CCCN(C(=O)c2cccc(NC(=O)c3nsc4ccccc34)c2)C1 (centres undefined)	70	15%	/	/	-1%	-4%
CCOC(=O)C1CCCN(C(=O)c2ccc3c(c2)N(Cc2ccccc2)C(=O)c2ccccc2S3=O)C1 (centres undefined)	-35	-7%	-8%	-2%	13%	-4%
COC(=O)c1sc(NC(=O)c2ccc(Cn3cc(Cl)cn3)o2)c(C#N)c1C	-106*	?	10%	-3%	?	-15%
CCC(C(=O)NCCCc1ccccc1)n1nc(C)c2c(C)n(-c3ccccc3)nc2c1=O (centres undefined)	-67*	-28%	/	?	-14%	-29%
CCSc1ccc(C(=O)Nc2ccc(Br)cn2)cc1[N+](=O)[O-]	-7	-4%	-3%	?	?	-9%
Cc1ccc2nc(Cl)c3cc(C(=O)NCCCN4CCCC4)sc3c2c1	-35	-2%	-9%	8.9µM*	?	i
CCN(C)c1cc2c(c3c1ccn3C)C1CCC2C1 (centres undefined)	-1	-12%	/	/	4%	0%
CCCCCCCCCCCCCCCC[n+]1ccc(C(N)=O)cc1	-86*	?	6%	7%	-15%	i
COc1ccc(CN2CCN(C(=O)Cn3c(=O)oc4cc(Cl)ccc43)CC2)c(OC)c1OC	?	-26%	5%	3.5µM*	/	/
COc1cc(NS(=O)(=O)c2ccc(C)c(C)c2)c(OC)cc1Cl	-69*	-2%	3%	-9%	/	/
CCOC(=O)c1c(C)[nH]c(C(=O)OCC(=O)Nc2cc(C)nn2-c2ccccc2)c1C	-17	-13%	/	?	-10%	-27%
O=C(O)C1C=CCC(C(=O)O)C1 (centres undefined)	-18	-5%	/	/	-2%	i
SMILES	HCMV antiviral	FMDV antiviral	Giardia FBPA inh	HCV inh	VACV Venus inh	Vaccinia mCherry
COc1ccc2c(c1)c(CC(=O)NCc1cc([N+](=O)[O-])ccc1O)c(C)n2C(=O)c1ccc(Cl)cc1	/	40µM*	/	?	-22%	-28%
O=C(OCC1OC(OC(=O)c2cc(O)c(O)c(OC(=O)c3cc(O)c(O)c(O)c3)c2)[C@@H](OC(=O)c2cc(O)c(O)c(OC(=O)c3cc(O)c(O)c(O)c3)c2)C(OC(=O)c2cc(O)c(O)c(OC(=O)c3cc(O)c(O)c(O)c3)c2)C1OC(=O)c1cc(O)c(O)c(OC(=O)c2cc(O)c(O)c(O)c2)c1)c1cc(O)c(O)c(OC(=O)c2cc(O)c(O)c(O)c2)c1 (some centres undefined)	/	/	3.5µM*	/	/	/
Cc1cccc(C)c1OCc1cc(C(=O)NCC2CCCCC2)no1	?	-7%	/	2%	/	/
Cc1nn(C)c(C)c1CS(=O)(=O)c1ccccc1	-30	-9%	9%	9%	-5%	-19%
CCOc1ccc(CCN2C(=S)N([C@@H](CC(C)C)CN3CCCC3CN3C(=S)NC[C@@H]3Cc3ccccc3)C[C@@H]2CC(C)C)cc1 (some centres undefined)	?	0%	/	/	-15%	-12%
CCc1ccc(NC(=O)c2ccc(F)c(S(=O)(=O)N3CCC4(CC3)OCCO4)c2)cc1	-90*	-26%	/	/	?	?
Cc1ccc(CNC(=O)CCc2nc(-c3cccs3)no2)cc1	-75*	2%	-3%	-11%	-16%	-21%
CCOC(=O)N1CCN(C(=O)CSc2nnc(-c3ccc(C(C)(C)C)cc3)o2)CC1	26	?	-1%	2%	?	5.6µM*
CCOC(=O)c1ccc(NC(=O)c2nc(S(=O)(=O)Cc3ccccc3)ncc2Cl)cc1	-99*	35µM*	/	10µM*	?	?
O=S(=O)(c1ccc(F)cc1)N1CCN(c2ccc(F)cc2)CC1	-9	-25%	4%	7%	/	/
CC(NC(=O)c1ccco1)c1nnc2n1CCN(Cc1ccc(Cl)cc1)CC2 (centres undefined)	/	2%	/	/	-5%	-13%
CCOc1ccc(CNC(=O)CSc2c3c(nc4cc(Cl)ccc24)CCCC3)cc1	?	?	/	/	-13%	-5%
O=C(NCCN1CCCC1)c1ccccc1Cl	-39	-22%	-3%	5%	/	/
COC(=O)c1ccccc1NC(=O)C1CC=CCC1C(=O)O (centres undefined)	-60*	9%	11%	15%	/	/
